PubChem BioAssay (Tox21)
Records with an inconclusive call do not appear. Activity calls are given as the source filed them. The call rests on the fitted dose curve; in most records, active means well fitted curve in the direction sought with a large enough effect in the repeat runs; inconclusive means weak or mixed curves; inactive means no such curve, though single readings can be large; an effect the other way counts as inactive or inconclusive.

Tests used:
[1] = qHTS RealTime-Glo MT Cell Viability Assay in HEK293 cells - 16 hour (AID 1224872); further: top concentration of the series differs between compounds; nearly all actives have a fitted effect of over 50% in size
How it was run: (§1)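 Homogeneous bioluminescent viability format in HEK293 cells (600 cells/well). Following 5 h at 37 C/5% CO2, 23 nL compound was pintooled; the signal was measured repeatedly during 40 h incubation.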

[2] = qHTS RealTime-Glo MT Cell Viability Assay in HepG2 cells - 8 hour (AID 1224873); further: nearly all actives have a fitted effect of over 55% in size
How it was run: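 HepG2 cells (600/well) mixed with RealTime-Glo MT reagent, settled 5 h at 37 C/5% CO2 before compound addition. Nonlytic NanoLuc luminescence from viable-cell prosubstrate reduction read repeatedly during 40 h treatment at 37 C.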

[3] = qHTS RealTime-Glo MT Cell Viability Assay in HEK293 cells - 40 hour (AID 1224874); conditions: RealTime-Glo luminescence; max response: stronger effect = lower value; further: nearly all actives have a fitted effect of over 50% in size
How it was run: (§2)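 600 cells/well were plated with the nonlytic NanoLuc/prosubstrate reagent, pre-incubated 5 h, then given 23 nL of compound in DMSO. Incubation at 37 C for 40 h, with luminescence from viable-cell-reduced substrate read repeatedly from 0 h.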

[4] = A CellTox Green Cytotoxicity Assay to monitor cytotoxicity in HEK293 cells - 24 hour (AID 1224875); further: series mostly up to about 77 µM; nearly all actives have a fitted effect of over 45% in size
How it was run: (§3)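 HEK293 cells, 600/well, were preincubated 5 hours and then exposed to compounds at 37 C for up to 40 hours. A cell-impermeant cyanine dye staining dead-cell DNA was read by fluorescence at 0, 8, 16, 24, 32 and 40 h time points.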

[5] = A CellTox Green Cytotoxicity Assay to monitor cytotoxicity in HepG2 cells - 16 hour (AID 1224876); further: nearly all actives have a fitted effect of over 45% in size
How it was run: (§4)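 HepG2 cells, 600/well, preincubated 5 h with CellTox Green dye, then exposed to Tox21 compounds in DMSO at 37 C for up to 40 h. Dead-cell DNA fluorescence read at the indicated time point.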

[6] = qHTS RealTime-Glo MT Cell Viability Assay in HepG2 cells - 32 hour (AID 1224877); further: nearly all actives have a fitted effect of over 55% in size
How it was run: (§5)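 Cell number in HepG2 cultures estimated from NanoLuc luminescence generated by metabolic reduction of a prosubstrate by living cells. The homogeneous, nonlytic format allowed repeated reads at 0, 8, 16, 24, 32 and 40 h of compound exposure.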

[7] = A CellTox Green Cytotoxicity Assay to monitor cytotoxicity in HepG2 cells - 24 hour (AID 1224878); further: nearly all actives have a fitted effect of over 45% in size
How it was run: as §4

[8] = A CellTox Green Cytotoxicity Assay to monitor cytotoxicity in HepG2 cells - 40 hour (AID 1224879); further: nearly all actives have a fitted effect of over 40% in size
How it was run: as §4

[9] = A CellTox Green Cytotoxicity Assay to monitor cytotoxicity in HEK293 cells - 32 hour (AID 1224881); further: nearly all actives have a fitted effect of over 40% in size
How it was run: as §3

[10] = A CellTox Green Cytotoxicity Assay to monitor cytotoxicity in HepG2 cells - 0 hour (AID 1224882); further: nearly all actives have a fitted effect of over 35% in size
How it was run: as §4

[11] = A CellTox Green Cytotoxicity Assay to monitor cytotoxicity in HepG2 cells - 32 hour (AID 1224883); further: nearly all actives have a fitted effect of over 50% in size
How it was run: as §4

[12] = A CellTox Green Cytotoxicity Assay to monitor cytotoxicity in HEK293 cells - 8 hour (AID 1224884); further: nearly all actives have a fitted effect of over 35% in size
How it was run: as §3

[13] = qHTS RealTime-Glo MT Cell Viability Assay in HepG2 cells - 16 hour (AID 1224885); further: nearly all actives have a fitted effect of over 50% in size
How it was run: as §5

[14] = qHTS RealTime-Glo MT Cell Viability Assay in HEK293 cells - 24 hour (AID 1224886)
How it was run: as §1

[15] = qHTS RealTime-Glo MT Cell Viability Assay in HEK293 cells - 8 hour (AID 1224887)
How it was run: as §2

[16] = A CellTox Green Cytotoxicity Assay to monitor cytotoxicity in HEK293 cells - 16 hour (AID 1224888); further: nearly all actives have a fitted effect of over 35% in size
How it was run: as §3

[17] = qHTS RealTime-Glo MT Cell Viability Assay in HepG2 cells - 0 hour (AID 1224889); further: nearly all actives have a fitted effect of over 50% in size
How it was run: as §5

[18] = A CellTox Green Cytotoxicity Assay to monitor cytotoxicity in HepG2 cells - 8 hour (AID 1224890); further: nearly all actives have a fitted effect of over 45% in size
How it was run: as §4

[19] = qHTS assay to identify small molecule antagonists of the estrogen receptor alpha (ER-alpha) signaling pathway using the BG1 cell line in the presence of 0.1 nM 17-beta-estradiol - cell viability counter screen (AID 1259241); further: nearly all actives have a fitted effect of over 40% in size
How it was run: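 VM7Luc4E2, 4,000 cells/well, phenol red-free medium + 10% charcoal-stripped FBS; 24 hr plating; cpd + 0.1 nM E2 final, 22 hr 37C/5% CO2; CellTiter-Fluor 30 min, fluorescence.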

[20] = qHTS RealTime-Glo MT Cell Viability Assay in HEK293 cells - 0 hour (AID 1224880)
How it was run: as §2
On the % scale 0 is the no-effect control and ±100 the full control effect.

CC(CC=O)CCCC(C)(C)O (stereo unspecified)
inactive: Potency [1] | outcome [2] | max response [3] 3.36% | outcome [4] | outcome [5] | outcome [6] | outcome [7] | Potency [8] | Potency [9] | outcome [10] | Potency [11] | Potency [12] | outcome [13] | Potency [14] | Potency [15] | outcome [16] | Potency [17] | outcome [18] | Potency [19]

CN=C(NC#N)Nc1ccc(C2=NNC(=O)CC2C)cc1 (stereo unspecified)
inactive: Potency [1] | outcome [2] | max response [3] 11.7% | outcome [4] | outcome [5] | outcome [6] | outcome [7] | Potency [8] | Potency [20] | Potency [9] | outcome [10] | Potency [11] | outcome [13] | Potency [14] | Potency [15] | outcome [16] | Potency [17] | outcome [18] | Potency [19]

CC(C)=O
inactive: Potency [1] | outcome [2] | max response [3] 0.384% | outcome [4] | outcome [5] | outcome [6] | outcome [7] | Potency [8] | Potency [20] | Potency [9] | Potency [11] | Potency [12] | outcome [13] | Potency [14] | Potency [15] | outcome [16] | Potency [17] | outcome [18] | Potency [19]

COC(=O)c1ccccc1C(=O)c1ccc(OCCN2CCCCC2)cc1
inactive: Potency [1] | outcome [2] | max response [3] -12% | outcome [4] | outcome [5] | outcome [6] | outcome [7] | Potency [8] | Potency [20] | Potency [9] | Potency [11] | Potency [12] | outcome [13] | Potency [14] | Potency [15] | outcome [16] | outcome [18] | Potency [19]

CCOCCOC(=O)/C=C/c1ccc(OC)cc1
inactive: Potency [1] | outcome [2] | max response [3] 4.37% | outcome [4] | outcome [5] | outcome [6] | outcome [7] | Potency [8] | Potency [20] | Potency [9] | outcome [10] | Potency [11] | outcome [13] | Potency [14] | Potency [15] | outcome [16] | Potency [17] | Potency [19]

COC(=O)[C@@H]1[C@H]2C[C@H]3c4[nH]c5ccccc5c4CCN3C[C@@H]2CC[C@@H]1O
inactive: Potency [1] | outcome [2] | max response [3] -22.3% | outcome [4] | outcome [5] | outcome [6] | outcome [7] | Potency [8] | Potency [20] | Potency [9] | Potency [11] | Potency [12] | Potency [14] | Potency [15] | outcome [16] | Potency [17] | Potency [19]

CC(C(=O)O)c1ccc2c(c1)CC(=O)c1ccccc1S2 (stereo unspecified)
inactive: Potency [1] | outcome [2] | max response [3] -2.02% | outcome [4] | outcome [5] | outcome [6] | outcome [7] | Potency [8] | Potency [20] | Potency [9] | Potency [11] | Potency [12] | outcome [13] | Potency [14] | Potency [15] | outcome [16] | Potency [17] | outcome [18] | Potency [19]

Nc1ncnc(Nc2ccccc2)n1
inactive: Potency [1] | outcome [2] | max response [3] 3.02% | outcome [4] | outcome [5] | outcome [6] | outcome [7] | Potency [8] | Potency [20] | Potency [9] | Potency [11] | Potency [12] | Potency [14] | Potency [15] | outcome [16] | Potency [17] | outcome [18] | Potency [19]

CCCCCOC(=O)CCC
inactive: Potency [1] | outcome [2] | max response [3] -0.243% | outcome [4] | outcome [5] | outcome [6] | outcome [7] | Potency [8] | Potency [9] | outcome [10] | Potency [11] | Potency [14] | Potency [15] | outcome [16] | Potency [17] | outcome [18] | Potency [19]

O=C(CCNNC(=O)c1ccncc1)NCc1ccccc1
inactive: Potency [1] | outcome [2] | max response [3] 3.81% | outcome [4] | outcome [5] | outcome [6] | outcome [7] | Potency [8] | Potency [9] | outcome [10] | Potency [11] | Potency [12] | outcome [13] | Potency [14] | Potency [15] | outcome [16] | Potency [17] | outcome [18] | Potency [19]

CC(C)C[C@H](NC(=O)CNC(=O)[C@H](Cc1ccc(O)cc1)NC(=O)[C@H](CO)NC(=O)[C@H](Cc1c[nH]c2ccccc12)NC(=O)[C@H](Cc1cnc[nH]1)NC(=O)[C@@H]1CCC(=O)N1)C(=O)N[C@@H](CCCN=C(N)N)C(=O)N1CCC[C@H]1C(=O)NCC(N)=O (stereo in doubt)
inactive: Potency [1] | outcome [2] | max response [3] 12.8% | outcome [4] | outcome [5] | outcome [6] | outcome [7] | Potency [8] | Potency [20] | Potency [9] | Potency [11] | Potency [12] | outcome [13] | Potency [14] | Potency [15] | outcome [16] | Potency [17] | outcome [18] | Potency [19]

C=Cc1ccccn1
inactive: Potency [1] | outcome [2] | max response [3] -0.127% | outcome [4] | outcome [5] | outcome [6] | outcome [7] | Potency [8] | Potency [9] | outcome [10] | Potency [11] | Potency [12] | outcome [13] | Potency [14] | Potency [15] | outcome [16] | Potency [17] | outcome [18] | Potency [19]

CNC(=O)[C@H]1O[C@@H](n2cnc3c(NCc4cc(Cl)ccc4OCc4cc(C)no4)ncnc32)[C@H](O)[C@@H]1N
inactive: Potency [1] | outcome [2] | max response [3] 0.414% | outcome [4] | outcome [5] | outcome [6] | outcome [7] | Potency [8] | Potency [20] | Potency [9] | outcome [10] | Potency [11] | outcome [13] | Potency [14] | Potency [15] | outcome [16] | Potency [17] | outcome [18] | Potency [19]

O=C(CS(=O)Cc1ccco1)NC/C=C\COc1cc(CN2CCCCC2)ccn1 (stereo unspecified)
inactive: Potency [1] | outcome [2] | max response [3] -0.682% | outcome [4] | outcome [5] | outcome [6] | outcome [7] | Potency [8] | Potency [9] | Potency [11] | Potency [12] | Potency [14] | Potency [15] | outcome [16] | Potency [17] | Potency [19]
